# Measurements from ChEMBL document CHEMBL3988442, “University of Dundee, Small-Polar-MMV Screening Library” (2021).
# For some assays here: Measured potencies and affinities stand elsewhere.
# Experiments:
# Design in all cases: scale not given: direction of the effect not stated beside the values
# [1] = target: Protein translocase subunit SecA (Escherichia coli (strain K12)) (UniProt P10408); test: Assay to Identify E. coli SecA ATPase Inhibitors; format: functional; details: 30 µM
# [2] = target: T1, Ubiquitin-activating enzyme e1, putative (Leishmania donovani (strain BPK282A1)) (UniProt E9BSI1); test: Leishmania donovani Ubiquitin Activating Enzyme (LdE1); format: functional; details: 30 µM
# T1 sequence (whole entry): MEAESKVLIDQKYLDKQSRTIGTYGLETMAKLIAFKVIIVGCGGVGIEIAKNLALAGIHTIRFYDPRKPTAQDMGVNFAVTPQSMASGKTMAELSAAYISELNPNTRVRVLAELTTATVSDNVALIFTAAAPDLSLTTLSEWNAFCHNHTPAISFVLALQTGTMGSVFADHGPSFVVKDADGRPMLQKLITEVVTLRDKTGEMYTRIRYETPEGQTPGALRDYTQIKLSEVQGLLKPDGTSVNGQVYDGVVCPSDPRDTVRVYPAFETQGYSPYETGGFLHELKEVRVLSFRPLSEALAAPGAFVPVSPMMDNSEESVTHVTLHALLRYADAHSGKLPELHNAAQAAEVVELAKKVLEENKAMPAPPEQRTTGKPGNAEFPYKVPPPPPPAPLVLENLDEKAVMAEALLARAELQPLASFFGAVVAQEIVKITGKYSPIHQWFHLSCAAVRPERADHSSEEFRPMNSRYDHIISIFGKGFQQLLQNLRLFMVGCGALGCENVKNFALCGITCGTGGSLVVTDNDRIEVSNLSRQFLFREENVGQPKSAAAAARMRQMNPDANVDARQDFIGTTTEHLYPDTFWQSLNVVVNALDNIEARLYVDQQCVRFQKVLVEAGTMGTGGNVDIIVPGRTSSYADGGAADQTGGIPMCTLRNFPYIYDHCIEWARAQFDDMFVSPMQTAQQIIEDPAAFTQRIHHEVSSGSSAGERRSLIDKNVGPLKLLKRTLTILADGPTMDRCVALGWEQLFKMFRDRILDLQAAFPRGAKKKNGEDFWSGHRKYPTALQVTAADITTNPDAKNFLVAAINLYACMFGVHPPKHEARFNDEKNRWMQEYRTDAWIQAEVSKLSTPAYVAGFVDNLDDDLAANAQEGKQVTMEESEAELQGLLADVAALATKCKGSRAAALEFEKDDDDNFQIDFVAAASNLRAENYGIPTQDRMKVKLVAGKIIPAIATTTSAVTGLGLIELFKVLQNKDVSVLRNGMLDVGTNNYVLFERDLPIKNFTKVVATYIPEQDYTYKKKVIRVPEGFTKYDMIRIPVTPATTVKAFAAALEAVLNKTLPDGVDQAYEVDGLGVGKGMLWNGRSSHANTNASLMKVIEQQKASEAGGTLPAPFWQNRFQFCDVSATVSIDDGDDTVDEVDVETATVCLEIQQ
# [3] = target: AMP-activated protein kinase, AMPK (Homo sapiens) (UniProt P54646+O43741+P54619+Q9UGJ0+Q9Y478+Q13131+Q9UGI9); test: AMP-dependent Kinase enzyme assay. An in vitro enzyme assay that detects ADP turnover that is directly proportional to AMPK activity. This uses naive AMPK that is activated during the assay with MK-8722; format: functional; details: 30 µM
# [4] = target: Sialic acid-binding Ig-like lectin 9 (Homo sapiens) (UniProt Q9Y336); test: Hs-Siglec9 ALPHAscreen SOP 20170721; details: 10 µM
# Trypanosoma cruzi = test: Trypanosoma cruzi phosphomannomutase and mannose-1-phosphate guanylyltransferase assay; format: functional; details: 10 µM
# [5] = target: T2, Arginase-2, mitochondrial (Homo sapiens) (UniProt P78540); test: in vitro enzyme assay to detect the production of urea directly proportional to the activity of Arginase II; format: functional; details: 33.3 µM; note: in the data most compounds retested in dose-response had high values
# T2 sequence (whole entry): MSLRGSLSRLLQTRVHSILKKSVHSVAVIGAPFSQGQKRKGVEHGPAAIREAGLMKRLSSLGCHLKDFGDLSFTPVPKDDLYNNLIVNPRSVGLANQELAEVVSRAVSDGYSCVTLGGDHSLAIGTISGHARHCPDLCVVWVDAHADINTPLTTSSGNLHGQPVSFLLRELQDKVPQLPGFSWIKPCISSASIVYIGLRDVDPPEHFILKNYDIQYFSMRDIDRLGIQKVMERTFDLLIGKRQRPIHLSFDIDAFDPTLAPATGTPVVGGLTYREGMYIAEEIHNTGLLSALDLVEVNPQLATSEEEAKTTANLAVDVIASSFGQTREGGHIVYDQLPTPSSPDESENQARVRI
# [6] = target: T3, Proteasome subunit beta (Trypanosoma cruzi) (UniProt O96673); test: Trypanosoma cruzi proteasome chymotrypsin-like activity (TcProtChymo) assay.; note: in the data most compounds retested in dose-response had high values; format: functional; details: 9.37 µM
# T3 sequence (whole entry): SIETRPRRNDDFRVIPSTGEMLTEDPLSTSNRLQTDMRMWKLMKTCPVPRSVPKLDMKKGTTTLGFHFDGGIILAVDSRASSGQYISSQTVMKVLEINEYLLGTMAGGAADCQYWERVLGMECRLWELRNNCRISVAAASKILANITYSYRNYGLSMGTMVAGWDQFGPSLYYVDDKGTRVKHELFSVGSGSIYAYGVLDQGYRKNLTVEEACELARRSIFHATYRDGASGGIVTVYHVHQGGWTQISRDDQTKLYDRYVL
# Homo sapiens = species: Homo sapiens; test: To identify inhibition of the IFN signalling (Jak-Stat) pathway via expression of an eGFP reporter gene under the control of an IFN-stimulated response element (ISRE) containing MxA promoter.; format: functional; details: 30 µM
# [7] = target: T4, Tyrosyl-tRNA synthetase, putative (Trypanosoma cruzi (strain CL Brener)) (UniProt Q4DSP6); test: Trypanosoma cruzi tyrosyl tRNA synthetase (TcYRS) _High Tyrosine SOP; format: functional; details: 30 µM; note: in the data most compounds retested in dose-response had high values
# T4 sequence (whole entry): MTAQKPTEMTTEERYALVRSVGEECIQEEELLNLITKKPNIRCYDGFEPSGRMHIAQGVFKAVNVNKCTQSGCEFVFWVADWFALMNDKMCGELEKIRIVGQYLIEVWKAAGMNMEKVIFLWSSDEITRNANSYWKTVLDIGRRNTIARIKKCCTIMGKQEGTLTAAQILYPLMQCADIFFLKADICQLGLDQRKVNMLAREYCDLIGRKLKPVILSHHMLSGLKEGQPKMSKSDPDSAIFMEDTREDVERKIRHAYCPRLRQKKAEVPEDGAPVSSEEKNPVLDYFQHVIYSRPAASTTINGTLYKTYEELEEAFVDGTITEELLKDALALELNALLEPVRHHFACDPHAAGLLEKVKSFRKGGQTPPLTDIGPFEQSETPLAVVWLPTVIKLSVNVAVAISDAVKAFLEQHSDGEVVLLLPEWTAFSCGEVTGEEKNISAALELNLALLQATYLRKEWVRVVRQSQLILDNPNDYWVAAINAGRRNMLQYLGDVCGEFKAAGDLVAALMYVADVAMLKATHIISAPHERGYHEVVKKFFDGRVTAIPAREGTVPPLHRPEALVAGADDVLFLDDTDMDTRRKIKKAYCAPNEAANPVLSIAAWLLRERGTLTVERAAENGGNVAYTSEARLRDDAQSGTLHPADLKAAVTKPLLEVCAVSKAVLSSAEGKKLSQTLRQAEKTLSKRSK
# [8] = target: T4, Tyrosyl-tRNA synthetase, putative (Trypanosoma cruzi (strain CL Brener)); test: Trypanosoma cruzi tyrosyl tRNA synthetase (TcYRS) SOP; format: functional; details: 30 µM
# [9] = target: Chromo domain-containing protein 1 (Saccharomyces cerevisiae (strain ATCC 204508 / S288c) (Baker's yeast)) (UniProt P32657); test: ScCHD-1 Enzyme Inhibition Assay; format: functional; details: 30 µM; note: in the data most compounds retested in dose-response had high values
# Chromo domain-containing protein 1 (Saccharomyces cerevisiae (strain ATCC 204508 / S288c) (Baker's yeast)), sequence (P32657 whole entry, the tested form may be a part): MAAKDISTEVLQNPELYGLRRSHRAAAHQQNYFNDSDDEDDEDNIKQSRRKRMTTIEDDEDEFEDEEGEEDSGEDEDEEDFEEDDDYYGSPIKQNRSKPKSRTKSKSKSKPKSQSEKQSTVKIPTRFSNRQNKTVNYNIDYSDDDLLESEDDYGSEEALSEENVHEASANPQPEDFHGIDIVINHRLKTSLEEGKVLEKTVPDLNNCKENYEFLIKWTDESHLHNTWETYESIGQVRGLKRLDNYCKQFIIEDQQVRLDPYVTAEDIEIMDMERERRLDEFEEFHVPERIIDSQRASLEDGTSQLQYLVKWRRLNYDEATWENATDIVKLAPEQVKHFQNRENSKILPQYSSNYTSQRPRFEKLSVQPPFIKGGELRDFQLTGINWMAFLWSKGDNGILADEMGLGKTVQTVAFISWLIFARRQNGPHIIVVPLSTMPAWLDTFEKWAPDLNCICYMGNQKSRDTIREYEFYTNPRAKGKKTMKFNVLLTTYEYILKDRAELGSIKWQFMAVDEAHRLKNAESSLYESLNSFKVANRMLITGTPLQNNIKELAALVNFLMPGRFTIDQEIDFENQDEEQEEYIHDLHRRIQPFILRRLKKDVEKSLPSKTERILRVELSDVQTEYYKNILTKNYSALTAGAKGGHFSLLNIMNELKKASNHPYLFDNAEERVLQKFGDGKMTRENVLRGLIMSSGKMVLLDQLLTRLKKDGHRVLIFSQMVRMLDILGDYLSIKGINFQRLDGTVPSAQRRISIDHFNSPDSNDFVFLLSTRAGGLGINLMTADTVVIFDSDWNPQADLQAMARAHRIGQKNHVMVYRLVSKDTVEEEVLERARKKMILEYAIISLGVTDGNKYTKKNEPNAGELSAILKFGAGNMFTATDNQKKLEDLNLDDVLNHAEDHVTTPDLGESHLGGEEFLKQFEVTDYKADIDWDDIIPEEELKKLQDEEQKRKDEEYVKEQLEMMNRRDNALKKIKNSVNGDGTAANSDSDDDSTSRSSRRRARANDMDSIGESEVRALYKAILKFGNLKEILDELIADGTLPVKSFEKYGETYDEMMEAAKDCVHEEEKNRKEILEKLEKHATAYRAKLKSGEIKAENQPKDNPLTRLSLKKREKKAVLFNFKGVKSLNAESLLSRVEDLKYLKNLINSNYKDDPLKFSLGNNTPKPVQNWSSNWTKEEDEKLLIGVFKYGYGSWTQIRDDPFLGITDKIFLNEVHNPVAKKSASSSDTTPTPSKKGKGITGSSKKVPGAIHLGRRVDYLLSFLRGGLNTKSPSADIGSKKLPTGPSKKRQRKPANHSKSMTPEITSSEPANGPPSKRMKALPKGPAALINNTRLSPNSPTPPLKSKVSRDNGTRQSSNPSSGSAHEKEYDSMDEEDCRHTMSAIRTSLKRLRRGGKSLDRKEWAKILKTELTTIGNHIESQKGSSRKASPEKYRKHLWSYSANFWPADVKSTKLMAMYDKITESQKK
# Protein translocase subunit SecA (Escherichia coli (strain K12)), sequence (P10408 whole entry): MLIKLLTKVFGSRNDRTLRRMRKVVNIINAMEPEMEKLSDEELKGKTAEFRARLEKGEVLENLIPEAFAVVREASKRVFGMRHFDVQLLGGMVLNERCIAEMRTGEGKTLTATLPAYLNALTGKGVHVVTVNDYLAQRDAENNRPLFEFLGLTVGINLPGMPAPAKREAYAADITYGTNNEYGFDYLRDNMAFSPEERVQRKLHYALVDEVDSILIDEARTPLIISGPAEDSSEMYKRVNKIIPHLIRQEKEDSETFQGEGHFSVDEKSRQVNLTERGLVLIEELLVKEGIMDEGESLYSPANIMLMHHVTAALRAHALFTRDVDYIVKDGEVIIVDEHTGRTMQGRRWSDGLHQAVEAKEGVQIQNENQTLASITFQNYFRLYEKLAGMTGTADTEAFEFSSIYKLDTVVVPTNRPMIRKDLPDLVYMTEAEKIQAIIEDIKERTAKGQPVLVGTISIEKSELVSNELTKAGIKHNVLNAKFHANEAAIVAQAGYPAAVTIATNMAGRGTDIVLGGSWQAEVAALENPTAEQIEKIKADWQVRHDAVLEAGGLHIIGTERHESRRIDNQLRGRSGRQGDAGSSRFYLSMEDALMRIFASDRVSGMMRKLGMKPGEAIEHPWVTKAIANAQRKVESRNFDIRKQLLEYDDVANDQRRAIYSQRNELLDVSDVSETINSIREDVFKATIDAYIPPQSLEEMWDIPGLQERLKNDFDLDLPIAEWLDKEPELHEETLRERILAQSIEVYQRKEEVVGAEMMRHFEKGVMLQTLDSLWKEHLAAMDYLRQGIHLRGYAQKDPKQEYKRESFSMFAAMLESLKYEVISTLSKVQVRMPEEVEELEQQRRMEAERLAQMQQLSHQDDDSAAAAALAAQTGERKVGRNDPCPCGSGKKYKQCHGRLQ
# Sialic acid-binding Ig-like lectin 9 (Homo sapiens), sequence (Q9Y336 whole entry): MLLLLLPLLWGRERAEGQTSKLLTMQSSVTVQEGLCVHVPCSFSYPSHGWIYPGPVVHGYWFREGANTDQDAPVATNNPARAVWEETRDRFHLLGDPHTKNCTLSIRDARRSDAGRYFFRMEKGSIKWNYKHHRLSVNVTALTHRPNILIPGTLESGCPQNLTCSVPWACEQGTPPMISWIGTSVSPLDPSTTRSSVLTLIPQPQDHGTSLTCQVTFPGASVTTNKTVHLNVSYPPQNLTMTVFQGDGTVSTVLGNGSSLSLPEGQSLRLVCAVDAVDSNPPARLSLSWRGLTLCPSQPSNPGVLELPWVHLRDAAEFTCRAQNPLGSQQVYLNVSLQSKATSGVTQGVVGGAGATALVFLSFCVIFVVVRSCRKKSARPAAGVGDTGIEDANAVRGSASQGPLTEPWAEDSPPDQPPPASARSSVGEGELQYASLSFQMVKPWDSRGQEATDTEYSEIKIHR
Compound,Percent Effect [1] [%],Percent Effect [2] [%],Percent Effect [3] [%],Percent Effect [4] [%],Percent Effect (Trypanosoma cruzi) [%],Percent Effect [5] [%],Percent Effect [6] [%],Percent Effect (Homo sapiens) [%],Percent Effect [7] [%],Percent Effect [8] [%],Percent Effect [9] [%]
CCc1ccccc1CN1CC[C@@H](NC(=O)c2cccnc2)[C@H](O)C1,-2.67,1.39,-0.714,6.65,8.26,0,12.8,-21.1,3.16,10.3,-3.67
CC(NC(=O)Nc1cccnc1N1CCCC1)c1nncn1C (stereo unspecified),-3.96,5.41,-24,2.82,7.45,-2.81,-0.901,23.6,5.42,16.1,-9.41
CCS(=O)(=O)N1CCc2ccc(NC(=O)Nc3cccc(SC)c3)cc21,-1.43,-20.8,1.15,1.13,0.69,-3.23,17.6,77.5,-48.7,-73.1,-5.8
CC(=O)Nc1nc(CN2CCCC2Cn2cc(C)cn2)cs1 (stereo unspecified),0.188,13,1.99,-21.8,1.08,-6.53,21.9,4.62,9.52,25.9,-28.6
O=C(CCc1cscn1)N1CCCC(n2ccnc2)C1 (stereo unspecified),-6.32,1.27,6.89,-0.321,-2.36,0.645,0.343,-13.2,8.33,5.06,-12.3
CCC1CCCCCN1C(=O)c1nnc2ccccc2c1N (stereo unspecified),-4.89,2.63,3.98,-3.48,-2.82,0,9.11,7.13,0,2.6,-1.43
CCS(=O)(=O)CCn1ccc(NC(=O)CCc2cccc(C)c2)n1,-1.95,5.41,2.06,-5.21,-3.91,-2.08,11.8,5.07,9.9,13.4,4.48
c1ccc(OCCCN2CCN(c3ccc4nncn4n3)CC2)cc1,-7.97,-18.2,-5.57,15.6,8.61,-5.69,17.6,47.8,18.4,24.4,-1.5
Cn1cnnc1S(=O)(=O)C1CCN(S(=O)(=O)C2CC2)CC1,-2.77,-2.74,14.5,1.56,-3.72,-2.27,9.41,-3.78,-3.23,2.5,-1.03
CC(C)c1n[nH]c(C(=O)Nc2ccnn2C(C)C)c1Br,-9.82,12.7,-6.58,19.3,8.4,-6.84,9.42,39.4,7.39,13.9,-9.92
Cc1nn(C)c(C)c1CNCc1ccc(N2CCOCC2)nc1,-1.63,11.4,6.09,-0.523,1.95,-1.5,10.6,13.4,8.33,25.3,-25.1
Cc1cc(C)c(CNC(=O)NCC(O)COc2ccccc2)c(=O)[nH]1 (stereo unspecified),-9.63,7.89,4.9,1.32,-0.84,-0.719,-1.1,12,1.48,-1.24,-2.07
Cc1ccc(N(C)C2CCN(C(=O)c3ccsc3)CC2)nn1,-3.77,5.2,5.3,11.4,5.62,-7.47,10.6,1.47,5.83,19.5,-7.83
CC(C)c1nc(CN(C)C2CCN(Cc3nc(C4CC4)no3)C2)no1 (stereo unspecified),4.92,11,-9.72,4.44,-8.42,1.36,18.8,22.3,3.23,10,-6.06
CCOCC(O)CN1CCN(C(=O)c2cccnc2OC)CC1 (stereo unspecified),-3.44,0,4.2,3.65,-0.936,2.85,-3.72,5.16,3.88,0,1.44
O=C(Cc1csc(-c2ccc(Cl)cc2)n1)NC(C(=O)O)c1ccccc1 (stereo unspecified),-2.32,-1.33,10.5,1.1,-3.73,-9.68,14.6,0.509,1.06,-2.56,-10
